Laboratory results reported in PubChem BioAssay (Tox21).
Inconclusive results are not listed. Activity calls are given as the source filed them. Unless noted, the call rests on the fitted dose curve; in most records, active means well fitted curve in the direction sought with a large enough effect in the repeat runs; inconclusive means weak or mixed curves; inactive means no such curve, though single readings can be large; an effect the other way counts as inactive or inconclusive.

How the values were obtained:
[1] = qHTS assay for small molecule agonists of the p53 signaling pathway - cell viability (AID 651633; calls by dose curve;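 further: p53RE-bla HCT reporter cells with a stable beta-lactamase p53 reporter; nearly all actives have a fitted effect of over 30% in size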)
Summary of the method: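 p53RE-bla cells were treated with compound for 16 hours at 37 C. Cytotoxicity was then measured as CellTiter-Glo luminescence after 30 min at room temperature.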

[2] = qHTS assay for small molecules that induce genotoxicity in human embryonic kidney cells expressing luciferase-tagged ATAD5 - cell viability (AID 651634; calls by dose curve; further: nearly all actives have a fitted effect of over 25% in size; further: potency means the concentration at half of the fitted maximal effect)
Summary of the method: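 Cells (HEK293T, luciferase-tagged ATAD5) are seeded at 2,000 per well, dosed with compound or DMSO vehicle, and incubated 15.5 hr at 37C and 5% CO2. CellTiter-Fluor is added for 30 min before fluorescence is measured.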

[3] = qHTS assay for small molecule disruptors of the mitochondrial membrane potential - cell viability (AID 720634; calls by dose curve;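 further: human HepG2 liver cancer cells; nearly all actives have a fitted effect of over 20% in size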)
Summary of the method: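 Cytotoxicity was measured by ATP quantitation in HepG2 wells that had first been treated with compound for 1 hr and stained with m-MPI dye; CellTiter-Glo incubation was 30 min at room temperature.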

[4] = qHTS assay for small molecule disruptors of the mitochondrial membrane potential (AID 720635); further: potency means the concentration at half of the fitted maximal effect
Summary of the method: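 HepG2 cells exposed to compound 1 hr at 37C, then Mito-MPS dye 30 min. Ratio read of aggregate (540/590 nm) versus monomer (490/535 nm) fluorescence.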

[5] = qHTS assay to test for compound auto fluorescence at 590 nm (red) in HepG2 cells (AID 720674)
Summary of the method: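 HepG2 cells, 2,000 per well in MEM with 10% FBS, attached overnight at 37 C, then got 23 nL compound or DMSO. After 1 hr at 37 C, 5% CO2, red fluorescence was read at 540/590 nm against Rose Bengal sodium as reference.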

[6] = qHTS assay to test for compound auto fluorescence at 535 nm (green) in HepG2 cells (AID 720675)
[7] = qHTS assay to test for compound auto fluorescence at 460 nm (blue) in HEK293 cells (AID 720678)
Summary of the method: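 Intrinsic compound fluorescence is recorded in live HEK293 cultures after overnight incubation at 37C, 5% CO2, using excitation 405 nm and emission 460 nm. Values are referenced to triamterene.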

[8] = qHTS assay to test for compound auto fluorescence at 590 nm (red) in HEK293 cells (AID 720679)
Summary of the method: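 Red autofluorescence, HEK293 cells: 2,000 cells/well; attach 4-5 hr 37C; add 23 nL cpd or DMSO; incubate o/n 37C 5% CO2; read Ex540/Em590; Rose Bengal sodium reference.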

[9] = qHTS assay to test for compound auto fluorescence at 535 nm (green) in HEK293 cells (AID 720680)
[10] = qHTS assay to test for compound auto fluorescence at 460 nm (blue) in HEK293 cell free culture (AID 720681)
Summary of the method: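 Compounds were added to cell-free DMEM with 10% FBS and fluorescence read directly. The blue channel used 405 nm excitation and 460 nm emission, with triamterene as the reference fluorophore.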

[11] = qHTS assay to test for compound auto fluorescence at 535 nm (green) in HEK293 cell free culture (AID 720682)
Summary of the method: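 Cell-free medium (DMEM, 10% FBS) receives compound or DMSO by pintool. Plate read directly at Ex 485/Em 535 nm. Signal converted to fluorescein equivalency.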

[12] = qHTS assay to test for compound auto fluorescence at 590 nm (red) in HEK293 cell free culture (AID 720683)
Summary of the method: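 Cell-free wells of DMEM with 10% FBS received compound, and intrinsic fluorescence was read at excitation/emission 540/590 nm. Values expressed as equivalence to Rose Bengal sodium.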

[13] = qHTS assay to test for compound auto fluorescence at 590 nm (red) in HepG2 cell free culture (AID 720684)
Summary of the method: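 Rose Bengal sodium served as the reference for red signal. Test compounds were dispensed into serum-containing MEM (10% FBS) without cells, and plates were read at 540/590 nm.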

[14] = qHTS assay to test for compound auto fluorescence at 460 nm (blue) in HepG2 cell free culture (AID 720685)
Summary of the method: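 Cell-free plates of MEM plus 10% FBS received 23 nL compound or DMSO vehicle; blue-channel (405/460 nm) intensity scored against triamterene as reference fluorophore.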

[15] = qHTS assay to test for compound auto fluorescence at 535 nm (green) in HepG2 cell free culture (AID 720686)
[16] = qHTS assay to test for compound auto fluorescence at 460 nm (blue) in HepG2 cells (AID 720687)
Summary of the method: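 HepG2 cells in MEM with 10% FBS, attached overnight at 37 C, were exposed to compound or DMSO for 1 hr at 37 C, 5% CO2. Blue fluorescence was read at 405/460 nm, with triamterene as reference fluorophore.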

[17] = target: Glucocorticoid receptor (Homo sapiens) (UniProt P04150); experiment: qHTS assay to identify small molecule antagonists of the glucocorticoid receptor (GR) signaling pathway (AID 720692; active means well fitted inhibition curve with a large enough effect in the signal ratio in the repeat runs, not every such curve was filed as active; the % refers to the signal ratio; further: potency means the concentration at half of the fitted maximal effect)
Glucocorticoid receptor (Homo sapiens), sequence (P04150 whole entry, looked up): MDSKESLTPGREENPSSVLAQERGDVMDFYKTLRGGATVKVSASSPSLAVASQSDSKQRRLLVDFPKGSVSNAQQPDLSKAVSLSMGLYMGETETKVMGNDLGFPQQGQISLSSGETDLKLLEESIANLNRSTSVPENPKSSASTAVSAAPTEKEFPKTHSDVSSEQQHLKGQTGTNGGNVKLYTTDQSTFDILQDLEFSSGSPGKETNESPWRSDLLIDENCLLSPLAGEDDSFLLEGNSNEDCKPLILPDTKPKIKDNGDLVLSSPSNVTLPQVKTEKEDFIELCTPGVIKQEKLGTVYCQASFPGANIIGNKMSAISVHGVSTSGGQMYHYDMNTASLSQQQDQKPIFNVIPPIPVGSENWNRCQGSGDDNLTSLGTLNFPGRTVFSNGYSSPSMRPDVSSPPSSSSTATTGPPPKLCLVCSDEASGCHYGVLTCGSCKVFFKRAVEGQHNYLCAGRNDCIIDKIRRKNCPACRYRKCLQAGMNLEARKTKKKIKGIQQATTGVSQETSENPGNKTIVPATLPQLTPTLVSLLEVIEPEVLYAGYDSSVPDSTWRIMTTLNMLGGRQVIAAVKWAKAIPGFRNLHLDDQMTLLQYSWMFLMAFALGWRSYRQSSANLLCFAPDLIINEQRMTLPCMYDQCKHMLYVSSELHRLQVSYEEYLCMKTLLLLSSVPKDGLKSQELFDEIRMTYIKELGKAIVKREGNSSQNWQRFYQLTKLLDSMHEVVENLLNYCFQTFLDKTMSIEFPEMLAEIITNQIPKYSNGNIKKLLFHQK
Summary of the method: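 Antagonism was scored as loss of dexamethasone-driven (5 nM final) reporter signal in HeLa cells bearing a glucocorticoid response element–beta-lactamase construct, after 18 h compound exposure at 37 C and 2 h FRET substrate loading.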

[18] = target: Glucocorticoid receptor (Homo sapiens) (UniProt P04150); experiment: qHTS assay to identify small molecule agonists of the glucocorticoid receptor (GR) signaling pathway (AID 720691; active means well fitted activation curve with a large enough effect in the signal ratio in the repeat runs, not every such curve was filed as active; the % refers to the signal ratio); conditions: GR-bla HeLa, beta-lactamase reporter ratio, 18 h; activation: at 62.4 µM (top of the series)
Summary of the method: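 Steps: seed GR-bla HeLa cells, incubate 4 h at 37 C/5% CO2; pin-transfer DMSO-dissolved compounds; incubate 18 h at 37 C; add LiveBLAzer B/G FRET substrate; after 2 h at room temperature, measure fluorescence.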

Measured: Potency

Nc1nc(=O)n([C@@H]2CS[C@H](CO)O2)cc1F
not listed: [18]
inactive: all other assays above

OCC(O)CO
not listed: [1] | [2] | [3] | [4] | [17] | [18]
inactive: all other assays above

[O]=[Bi][O][Bi]=[O]
not listed: [14] | [17]
inactive: all other assays above

Cc1cccc(C)c1Nc1ncccc1C(=O)O
active: [4] 23.7 µM
not listed: [6] | [14]
inactive: all other assays above

CN1CCN(CCC=C2c3ccccc3Sc3ccc(S(=O)(=O)N(C)C)cc32)CC1
active: [2] 29.8 µM
not listed: [1] | [3] | [4] | [17] | [18]
inactive: all other assays above

CCCCC/C=C\C/C=C\C/C=C\CCCCC(=O)O
not listed: [4] | [14] | [17] | [18]
inactive: all other assays above

CCN(CC)CCOCCOC(=O)C(CC)(CC)c1ccccc1
not listed: [4] | [17] | [18]
inactive: all other assays above

CC1CCCC1
not listed: [1] | [2] | [3] | [4] | [17] | [18]
inactive: all other assays above

CCN(CC)CCC(=O)N1c2ccccc2Sc2ccc(Cl)cc21
not listed: [4] | [14] | [17]
inactive: all other assays above

CN1CCC(OC(=O)C(Oc2ccc(Cl)cc2)Oc2ccc(Cl)cc2)CC1
not listed: [4] | [17]
inactive: all other assays above

CC(O)[C@@H]1NC(=O)[C@H](Cc2ccccc2)NC(=O)[C@H](C(C)O)NC(=O)[C@H](CCCCN)NC(=O)[C@H](Cc2c[nH]c3ccccc23)NC(=O)[C@H](Cc2ccccc2)NC(=O)[C@H](Cc2ccccc2)NC(=O)[C@H](CC(N)=O)NC(=O)[C@H](CCCCN)NC(=O)[C@@H](NC(=O)CNC(=O)[C@H](C)N)CSSC[C@@H](C(=O)O)NC(=O)[C@H](CO)NC1=O (stereo not given in full)
not listed: [14] | [17] | [18]
inactive: all other assays above

CC1=C[C@H](O)CC(C)(C)[C@H]1/C=C/C(C)=C/C=C/C(C)=C/C=C/C=C(C)/C=C/C=C(C)/C=C/C1=C(C)C[C@@H](O)CC1(C)C
active: [17] 23.9 µM
not listed: [1] | [4]
inactive: all other assays above

NC(=O)OC[C@@H]1[C@H](NC(=O)/C(=N\OCC(=O)O)c2csc(N)n2)C(=O)N1S(=O)(=O)O
inactive: all assays above
